Records with an inconclusive call do not appear. Where a call stands in place of a potency, no number is given. Active and inactive are the calls of the source. Unless noted, calls come from the whole dose curve; as a rule, active = well fitted curve in the direction sought with a large enough effect in the repeat runs; inconclusive = weak or mixed curves; inactive = no such curve, though single readings can be large; an effect the other way counts as inactive or inconclusive. Non-standard residues stand in square brackets, D forms with d. Residues, ends and D or L forms follow the SMILES beside them. Orn = NCCC[C@H](N)C(=O)O
What was measured:
[1] = qHTS assay for small molecule agonists of the p53 signaling pathway (AID 651631; calls by dose curve; note: nearly all actives have a fitted effect of over 15% in size; note: potency is the fitted concentration of half-maximal effect)
How it was run: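 Beta-lactamase reporter activity under p53 response elements was quantified in HCT-116 cells by FRET fluorescence, following 16 h incubation with test compounds at 37 °C and 2 h substrate development at room temperature.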

[2] = qHTS assay for small molecules that induce genotoxicity in human embryonic kidney cells expressing luciferase-tagged ATAD5 (AID 651632); note: nearly all actives have a fitted effect of over 15% in size
How it was run: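 Luminescent reporter readout, HEK293T ATAD5-luc line: 16 hr drug exposure (37C, 5% CO2) followed by Amplite, 30 min RT.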

[3] = qHTS assay for small molecule agonists of the p53 signaling pathway - cell viability (AID 651633; calls by dose curve; note: nearly all actives have a fitted effect of over 30% in size; note: potency is the fitted concentration of half-maximal effect)
How it was run: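 p53RE-bla cells were treated with compound for 16 hours at 37 C. Cytotoxicity was then measured as CellTiter-Glo luminescence after 30 min at room temperature.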

[4] = qHTS assay for small molecules that induce genotoxicity in human embryonic kidney cells expressing luciferase-tagged ATAD5 - cell viability (AID 651634; calls by dose curve; note: nearly all actives have a fitted effect of over 25% in size; note: potency is the fitted concentration of half-maximal effect)
How it was run: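 Viability read: CellTiter-Fluor fluorescence, 30 min at 37C. Cells: HEK293T, luciferase-tagged ATAD5. Exposure: 15.5 hr, 37C, 5% CO2, compound or DMSO vehicle.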

[5] = qHTS assay for small molecule disruptors of the mitochondrial membrane potential - cell viability (AID 720634; calls by dose curve; note: nearly all actives have a fitted effect of over 20% in size; note: potency is the fitted concentration of half-maximal effect)
How it was run: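 HepG2, 1 hr compound, 37 C. ATP luminescence via CellTiter-Glo, 30 min RT, same well as m-MPI.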

[6] = qHTS assay for small molecule disruptors of the mitochondrial membrane potential (AID 720635); note: potency is the fitted concentration of half-maximal effect
How it was run: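 HepG2 cells exposed to compound 1 hr at 37C, then Mito-MPS dye 30 min. Ratio read of aggregate (540/590 nm) versus monomer (490/535 nm) fluorescence.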

[7] = qHTS assay to test for compound auto fluorescence at 590 nm (red) in HepG2 cells (AID 720674)
How it was run: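 HepG2 cells, 2,000 per well in MEM with 10% FBS, attached overnight at 37 C, then got 23 nL compound or DMSO. After 1 hr at 37 C, 5% CO2, red fluorescence was read at 540/590 nm against Rose Bengal sodium as reference.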

[8] = qHTS assay to test for compound auto fluorescence at 535 nm (green) in HepG2 cells (AID 720675)
[9] = qHTS assay to test for compound auto fluorescence at 460 nm (blue) in HEK293 cells (AID 720678)
How it was run: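 Measured: blue fluorescence (Ex 405/Em 460 nm) of compound-treated HEK293 cells, incubated overnight at 37C with 5% CO2 and scaled to triamterene equivalents.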

[10] = qHTS assay to test for compound auto fluorescence at 590 nm (red) in HEK293 cells (AID 720679)
How it was run: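 Using HEK293 cells at 2,000 per well, the screen added 23 nL of each compound after cell attachment and incubated overnight (37C, 5% CO2). The plate reader then captured red-label fluorescence, Ex/Em 540/590nm.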

| Structure (SMILES) | Potency [1] | Potency [2] | Potency [3] | Potency [4] | Potency [5] | Potency [6] | outcome [7] | Potency [8] | Potency [9] | outcome [10] |
| --- | --- | --- | --- | --- | --- | --- | --- | --- | --- | --- |
| O=C1CCC/C=C\CCCCCCCCCC1 | inactive | inactive | inactive | inactive | inactive | 68.6 µM (active) | inactive | inactive | inactive | inactive |
| CC(C)c1ncc([N+](=O)[O-])n1C | inactive | inactive | inactive | inactive | inactive | inactive | inactive | inactive | inactive | inactive |
| NC(=S)NS(=O)(=O)c1ccc(N)cc1 | inactive | inactive | inactive | inactive | inactive | inactive | inactive | inactive | inactive | inactive |
| C=CC[N+]1([C@H]2C[C@H]3[C@@H]4CC[C@H]5C[C@H](O)[C@@H](N6CCOCC6)C[C@]5(C)[C@H]4CC[C@]3(C)[C@H]2OC(C)=O)CCCC1 | inactive | inactive | inactive | inactive | inactive | inactive | inactive | inactive | inactive | inactive |
| OCl | inactive | inactive | inactive | inactive | inactive | inactive | inactive | inactive | inactive | inactive |
| O=C1c2ccccc2C(=O)C1c1ccc(F)cc1 | inactive | inactive | inactive | inactive | inactive | inactive | inactive | inactive | inactive | inactive |
| C=C1[C@@H]2CC[C@@H](C2)C1(C)C | inactive | inactive | inactive | inactive | inactive | inactive | inactive | inactive | inactive | inactive |
| CC(C)C[C@@H](NC(=O)[C@@H](O)[C@H](N)Cc1ccccc1)C(=O)O | inactive | inactive | inactive | inactive | inactive | inactive | inactive | inactive | inactive | inactive |
| CC(C)=CCC/C(C)=C/CC/C(C)=C/CC/C=C(\C)CC/C=C(\C)CCC=C(C)C | inactive | inactive | inactive | inactive | inactive | inactive | inactive | inactive | inactive | inactive |
| CC(C)C[C@@H]1NC(=O)[C@H](CCCN)NC(=O)[C@H](C(C)C)NC(=O)[C@@H]2CCCN2C(=O)[C@@H](Cc2ccccc2)NC(=O)[C@H](CC(C)C)NC(=O)[C@H](CCCN)NC(=O)[C@H](C(C)C)NC(=O)[C@@H]2CCCN2C(=O)[C@@H](Cc2ccccc2)NC1=O (cyclo(V[Orn]L[dF]PV[Orn]L[dF]P)) | 1.88 µM (active) | inactive | 2.66 µM (active) | 2.98 µM (active) | 13.3 µM (active) | 0.237 µM (active) | inactive | inactive | inactive | inactive |
| CC(C)COC(=O)OCN1C(=O)CN(CCN2CC(=O)N(COC(=O)OCC(C)C)C(=O)C2)CC1=O | 3.76 µM (active) | inactive | inactive | inactive | inactive | inactive | inactive | inactive | inactive | inactive |
| CCC1OC(=O)C[C@@H](O)[C@H](C)[C@@H](O[C@@H]2O[C@H](C)C[C@H](N(C)C)[C@H]2O)[C@@H](CC=O)C[C@@H](C)C(=O)/C=C/[C@]2(C)OC2C1C (stereo not given in full) | 29.8 µM (active) | inactive | inactive | inactive | inactive | inactive | inactive | inactive | inactive | inactive |
| OCCCNc1ccccc1 | inactive | inactive | inactive | inactive | inactive | inactive | inactive | inactive | inactive | inactive |
| CCc1ncnc2cc(OC)c(OC)cc12 | inactive | inactive | inactive | inactive | inactive | inactive | inactive | inactive | inactive | inactive |
| CC(=NCc1ccccc1)c1ccccc1O | inactive | inactive | inactive | inactive | inactive | inactive | inactive | inactive | inactive | inactive |
| Cc1ccc(Cl)c(N)c1Cl | inactive | inactive | inactive | inactive | inactive | inactive | inactive | inactive | inactive | inactive |
| NC[C@@H]1CC[C@@H](N)[C@@H](O[C@H]2[C@H](O)[C@@H](O[C@H]3O[C@H](CO)[C@@H](O)[C@H](N)[C@H]3O)[C@H](N)C[C@@H]2N)O1 | inactive | inactive | inactive | inactive | inactive | inactive | inactive | inactive | inactive | inactive |
| CCCCCCCCCCCC[n+]1ccc2ccccc2c1 | 26.6 µM (active) | inactive | 29.8 µM (active) | 7.5 µM (active) | inactive | 2.98 µM (active) | inactive | inactive | inactive | inactive |
| CCOc1ccc(NC(=S)Nc2ccc(OCC)cc2)cc1 | inactive | inactive | inactive | inactive | inactive | 11.9 µM (active) | inactive | inactive | inactive | inactive |

— PubChem BioAssay (Tox21)
